DAX1 inh-1 – inhibits human nuclear receptor DAX1. P51843. HEK293 Gal4-DAX1 luciferase reporter, luminescence. inhibition, % at 6.75 µM. hit rate 0.99% among 340,000;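 active = inhibition above the mean over all tested compounds plus 3 SD, cut at about 4.2% in these data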;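 note: inhibition shows as a rise in luminescence from relieved DAX1 repression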
Target sequence (P51843 207-470 limits assumed): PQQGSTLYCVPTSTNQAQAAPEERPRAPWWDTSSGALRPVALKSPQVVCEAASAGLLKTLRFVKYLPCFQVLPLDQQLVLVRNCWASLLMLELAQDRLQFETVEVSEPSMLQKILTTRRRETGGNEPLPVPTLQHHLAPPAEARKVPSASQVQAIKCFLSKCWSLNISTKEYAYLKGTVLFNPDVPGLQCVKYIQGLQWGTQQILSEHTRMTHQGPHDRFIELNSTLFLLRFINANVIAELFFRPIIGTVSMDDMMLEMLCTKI
hcDAF12 agonist – activates DAF-12 receptor from parasite H. contortus; HEK293 hcDAF-12 lit1-tk-luc reporter, luminescence; 0% DMSO, 100% Δ7-dafachronic acid; activation, % at 6.8 µM; hit rate 1.4% among 370,000;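 active = activation above the mean of all tested compounds plus 3 SD, cut at about 5.5% in these data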
NR1D1 modulator – modulates human Rev-erb alpha binding to DNA | P20393 | Rev-erbα–FITC-DNA binding, fluorescence polarization, 90 min | activity, % at 10 µM | hit rate 0.79% among 370,000 | AID 1259318;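 active = activity above about 14%, limit read from the data; passing the limit was not always enough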
DAX1 inh-2 – DAX1 (NR0B1) inhibition, primary screen; HEK293T StAR-luciferase reporter, SF-1/DAX-1 repression relief; inhibition, % at 6.8 µM; hit rate 1.1% among 370,000;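 active = inhibition above the mean over all tested compounds plus 3 SD, cut at about 3.6% in these data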;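 note: higher inhibition means more luminescence from relief of DAX-1 repression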
hgDAF12 agonist – agonists of H. glycines DAF-12 nuclear receptor | HEK293 GAL4-hgDAF12 UAS-luciferase reporter, agonist luminescence; normalized to butyrate control | activation, % at 6.8 µM | hit rate 1.8% among 370,000;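 active = activation above a cutoff set at the mean of all screened compounds plus 3 SD, cut at about 10% in these data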
ssDAF12 agonist – S. stercoralis DAF-12 activation, primary screen. HEK293 ssDAF-12/GRIP1 lit1-tk-luc reporter, luminescence; % of 3 µM dafachronic acid response. activation, % at 6.8 µM. hit rate 1% among 370,000;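 active = activation above the mean over all tested compounds plus 3 SD, cut at about 0.9% in these data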
DAX1 inh confirm – confirmation of human DAX1 (NR0B1) inhibitors. AID 652134. hit rate 87% among 2,400. inhibition, % at 6.8 µM. HEK293T StAR-promoter luciferase reporter, SF-1/DAX-1 repression. shares compounds with DAX1 inh-2;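 active = inhibition above the average of every tested compound plus 3 SD, cut at about 3.8% in these data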;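 note: active compounds raise luminescence by relieving repression of the StAR reporter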
Target sequence (P51843 whole entry, looked up): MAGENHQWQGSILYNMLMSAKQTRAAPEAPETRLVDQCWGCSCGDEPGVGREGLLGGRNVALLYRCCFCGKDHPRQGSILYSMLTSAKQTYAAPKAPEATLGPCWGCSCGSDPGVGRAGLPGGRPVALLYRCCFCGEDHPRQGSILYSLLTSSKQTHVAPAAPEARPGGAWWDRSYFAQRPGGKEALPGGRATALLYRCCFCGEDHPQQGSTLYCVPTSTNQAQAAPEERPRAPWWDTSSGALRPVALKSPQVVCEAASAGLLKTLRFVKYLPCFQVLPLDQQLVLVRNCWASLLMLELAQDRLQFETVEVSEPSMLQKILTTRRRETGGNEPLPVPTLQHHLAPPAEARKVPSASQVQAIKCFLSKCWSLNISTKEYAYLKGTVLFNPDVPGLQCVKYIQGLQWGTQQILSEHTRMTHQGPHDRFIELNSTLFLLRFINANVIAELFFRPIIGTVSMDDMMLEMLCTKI
SF1 AF2mut Luc – nonselective inhibitor or artifact in SF-1 mutant DAX1 counter-screen; hit rate 78% among 2,400; HEK293 StAR-luciferase, SF-1 AF2 mutant, luminescence; shares compounds with DAX1 inh-2; inhibition, % at 6.8 µM;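 active = inhibition above the mean of all tested compounds plus 3 SD, cut at about 3% in these data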
LXR ag – activates human LXR-beta, counter-screen for hcDAF-12 agonists. shares compounds with hcDAF12 agonist. HEK293 Gal4-LXR tk-luc reporter, luminescence, 24 h; normalized: DMSO 0%, positive control 100%. activation, % at 6.8 µM. 3,400 tested, under 10 active. AID 743027;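 active = mean percent activation of the reporter above a cutoff set as the average over tested compounds plus their standard deviation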
hcDAF12 ag – hcDAF-12 agonism, confirmation assay; shares compounds with hcDAF12 agonist; HEK293 hcDAF-12 lit1-tk-luc reporter, luminescence; % of Δ7-dafachronic acid response; activation, % at 6.8 µM; hit rate 61% among 3,400;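 active = mean activation across triplicate tests above the threshold derived from the earlier primary screen, cut at about 5.5% in these data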
hgDAF12 ag – confirmation of H. glycines DAF-12 agonists; shares compounds with hgDAF12 agonist; HEK293 GAL4-hgDAF12 luciferase reporter, agonist mode; percent of butyrate response; activation, % at 6.8 µM; hit rate 80% among 3,300;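 active = mean activation over triplicate wells above the hit cutoff derived from the earlier primary screen, cut at about 11% in these data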
LXRb DAF12 ctr – LXR-beta agonism as DAF-12 counter-screen; shares compounds with hgDAF12 agonist; HEK293 Gal4-LXR luciferase reporter, 24 h; activation, % at 6.8 µM; 3,300 tested, under 10 active; AID 743051;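 active = mean activation of the triplicate above a set limit carried over from the primary screen, none filed active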
Each line names hits and unclear results; the compound was inactive in the other large screens (follow-up assays come after a bar, where shown). Shown are actives, neighbours in structure and some others; about 4.8% of the full set was active somewhere.

O=C(NCCc1ccccc1)c1ccccc1NC(=O)C1CCCCC1C(=O)O (stereo not given)	hcDAF12 agonist 9.3, DAX1 inh-2 4.9, hgDAF12 agonist 18 (no result: DAX1 inh-1) | DAX1 inh confirm 5.4 | SF1 AF2mut Luc 4.3 | LXR ag inactive | hcDAF12 ag inactive | hgDAF12 ag 14 | LXRb DAF12 ctr inactive
COc1ccc(OCc2cc(C(=O)NC(C)Cc3cccnc3)no2)c(Cl)c1 (stereo not given)	none
O=c1oc(Nc2ccc(F)cc2)nc2ccccc12	none
CCCc1ccc(-c2cc(C(=O)NN3CCOCC3)c3ccccc3n2)cc1	none
COc1ccc(-c2cc(C(=O)N3CCN(C(c4ccccc4)c4ccccc4)CC3)no2)cc1	none (no result: hcDAF12 agonist, DAX1 inh-2, hgDAF12 agonist, ssDAF12 agonist)
Cc1cc(C(=O)Nc2ccc(Br)cn2)sc1C	hcDAF12 agonist 5.8, DAX1 inh-2 6.3, hgDAF12 agonist 14 | DAX1 inh confirm 13 | SF1 AF2mut Luc 8.6 | hgDAF12 ag 18 | LXRb DAF12 ctr inactive
O=[N+]([O-])c1ccc(Sc2nc3ccccc3[nH]2)c(Cl)c1	none (no result: DAX1 inh-1)
CN1CCCCC(NC(=O)c2cccc(F)c2)C1=O (stereo not given)	none (no result: DAX1 inh-1)
COc1ccc(NC(=O)c2noc3c2CCCCC3)cc1	hcDAF12 agonist 5.7, DAX1 inh-2 4.5, hgDAF12 agonist 20.2 | DAX1 inh confirm 11.5 | SF1 AF2mut Luc 5.5 | hgDAF12 ag 18.1 | LXRb DAF12 ctr inactive
Cc1cnc(NC(=O)c2cc3ccccc3o2)s1	DAX1 inh-1 6.4, hcDAF12 agonist 10, DAX1 inh-2 7.3, hgDAF12 agonist 19, ssDAF12 agonist 1.9 | DAX1 inh confirm 17 | SF1 AF2mut Luc 8.9 | LXR ag inactive | hcDAF12 ag 14 | hgDAF12 ag 15 | LXRb DAF12 ctr inactive
Cc1cccn2cc(-c3ccc(Cl)cc3)nc12	hcDAF12 agonist 18, DAX1 inh-2 9.3, hgDAF12 agonist 16, ssDAF12 agonist 2.6 | DAX1 inh confirm 11 | SF1 AF2mut Luc 4.0 | LXR ag inactive | hcDAF12 ag 18 | hgDAF12 ag 18 | LXRb DAF12 ctr inactive
C[C@H](CO)N1C[C@H](C)[C@@H](CN(C)S(=O)(=O)c2ccc(F)cc2)Oc2cc(Br)ccc2S1(=O)=O	none (no result: DAX1 inh-1)
CC(=O)N1c2cc(S(=O)(=O)Nc3c(C)n(C)n(-c4ccccc4)c3=O)c(Br)cc2CC1C (stereo not given)	none (no result: DAX1 inh-1)
Cc1ccc(-c2nc3ccc(Br)cn3c2Cc2ccccc2)cc1	DAX1 inh-2 5.4, hgDAF12 agonist 14 (no result: DAX1 inh-1) | DAX1 inh confirm 8.2 | SF1 AF2mut Luc inactive | hgDAF12 ag 16 | LXRb DAF12 ctr inactive
CCc1ccc(NC(=O)c2noc3c2CCCCC3)cc1	DAX1 inh-1 4.8, DAX1 inh-2 5.7, hgDAF12 agonist 15.1, ssDAF12 agonist 1.2 | DAX1 inh confirm 16.3 | SF1 AF2mut Luc 9.0 | hgDAF12 ag 19.8 | LXRb DAF12 ctr inactive
Cc1nc2ccc(-c3nc4ccccc4o3)cc2[nH]1	DAX1 inh-2 5.2, hgDAF12 agonist 20 | DAX1 inh confirm 15 | SF1 AF2mut Luc 8.8 | hgDAF12 ag 22 | LXRb DAF12 ctr inactive
Cc1cccnc1NC(=S)NC(=O)c1cccs1	hcDAF12 agonist 14, DAX1 inh-2 7.2, hgDAF12 agonist 18, ssDAF12 agonist 2.2 | DAX1 inh confirm 14 | SF1 AF2mut Luc 10 | LXR ag inactive | hcDAF12 ag 15 | hgDAF12 ag 17 | LXRb DAF12 ctr inactive
COc1ccc(-c2cc(=O)c3cc(OC)ccc3o2)cc1	hcDAF12 agonist 8.1, DAX1 inh-2 9.0, hgDAF12 agonist 19.9 | DAX1 inh confirm 9.7 | SF1 AF2mut Luc inactive | LXR ag inactive | hcDAF12 ag 7.2 | hgDAF12 ag 20.0 | LXRb DAF12 ctr inactive
CCC(=O)c1cn(CC(=O)Nc2cccc(C)c2C)c2ccccc12	none
COC(=O)CCN(C)CCC(=O)OC	none (no result: NR1D1 modulator)
CCOc1cc(/C=N/NC(=O)COc2ccc(C)cc2)ccc1OC(=O)c1cccs1	none
O=C(/C=C/c1ccccc1)Nc1ccc2c(c1)OCCO2	DAX1 inh-2 7.4, hgDAF12 agonist 17.8 | DAX1 inh confirm 14.1 | SF1 AF2mut Luc 6.5 | hgDAF12 ag 23.1 | LXRb DAF12 ctr inactive
CCc1sc(C(=O)Nc2ncccc2O)cc1C	hcDAF12 agonist 7.9, DAX1 inh-2 22, hgDAF12 agonist 22, ssDAF12 agonist 1.0 | DAX1 inh confirm 15 | SF1 AF2mut Luc 6.2 | LXR ag inactive | hcDAF12 ag 7.9 | hgDAF12 ag 26 | LXRb DAF12 ctr inactive
COC(CNC(=O)[C@H](Cc1c[nH]c2ccccc12)NC1(C(=O)NC(c2ccccc2)c2ccccc2)CCCCC1)OC	none (no result: DAX1 inh-1, DAX1 inh-2)
N#Cc1cccc(Cn2ccc3ccc(-c4ccc5ccn(Cc6ccccc6)c5c4)cc32)c1	none (no result: DAX1 inh-1)
COc1ccc(C(=O)c2oc3ccc(OC)cc3c2N)cc1	DAX1 inh-2 6.1, hgDAF12 agonist 21 | DAX1 inh confirm 12 | SF1 AF2mut Luc 5.8 | hgDAF12 ag 15 | LXRb DAF12 ctr inactive
Cc1ccc(-c2cn3cccc(C)c3n2)cc1	hcDAF12 agonist 16, DAX1 inh-2 9.2, hgDAF12 agonist 15, ssDAF12 agonist 3.8 | DAX1 inh confirm 17 | SF1 AF2mut Luc 7.9 | LXR ag inactive | hcDAF12 ag 17 | hgDAF12 ag 21 | LXRb DAF12 ctr inactive
Cc1ccc(-c2nc3c(C)cc(Br)cn3c2Cc2ccccc2C(F)(F)F)cc1	none (no result: DAX1 inh-1)
CCOC(=O)C1=CCC(c2cc3ccccc3[nH]2)NC1 (stereo not given)	hcDAF12 agonist 8.0, DAX1 inh-2 5.7, hgDAF12 agonist 15.5, ssDAF12 agonist 1.1 (no result: DAX1 inh-1) | DAX1 inh confirm 8.9 | SF1 AF2mut Luc 5.0 | LXR ag inactive | hcDAF12 ag 6.4 | hgDAF12 ag 19.1 | LXRb DAF12 ctr inactive

Screens (PubChem)
